# Laboratory results from PubChem BioAssay (NCATS).
# For part of these data: Measured potencies and affinities stand elsewhere. Active and inactive are the calls of the source.
# How the values were obtained:
# [1] = Ebola virus entry assay, green fluorescence channel
# [2] = Ebola virus entry assay, blue channel fluorescence
# [3] = qHTS profiling of the MIPE4 collection as inhibitors of Plasmodium falciparum (3D7) proliferation (AID 743344);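 further: scaled between DMSO vehicle wells and 0.29 µM artemisinin as full inhibition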; settings: P. falciparum 3D7 in erythrocytes, SYBR Green DNA fluorescence, 72 h; at 28.5 µM (top of the series) unless noted
# Method in brief: (§1)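 Parasite DNA was quantified by SYBR Green I fluorescence (ex 485, em 535 nm) after overnight lysis in saponin/Triton buffer at room temperature. Cultures at 0.3% parasitemia and 2.5% hematocrit were first exposed to compound for 72 h at 37 C; signals were normalised to artemisinin (0.29 uM) and vehicle wells.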
# [4] = qHTS profiling of the MIPE4 collection as inhibitors of Plasmodium falciparum (DD2) proliferation (AID 743345); settings: P. falciparum Dd2 in erythrocytes, SYBR Green DNA, 72 h; at 28.5 µM (top of the series) unless noted
# Method in brief: as §1
# [5] = qHTS profiling of the MIPE4 collection as inhibitors of Plasmodium falciparum (DD2) proliferation (Rep 2) (AID 743346); settings: P. falciparum Dd2 in erythrocytes, SYBR Green DNA, 72 h; at 28.5 µM (top of the series) unless noted
# Method in brief: as §1
# [6] = qHTS profiling of the MIPE4 collection as inhibitors of Plasmodium falciparum (HB3) proliferation (AID 743347);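 further: plate controls were DMSO vehicle wells for no effect and artemisinin wells for full effect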; settings: P. falciparum HB3 in erythrocytes, SYBR Green DNA, 72 h; at 28.5 µM (top of the series) unless noted
# Method in brief: as §1
# [7] = Ebola virus entry assay, blue channel fluorescence; remark: listed apart in the source
# [8] = Ebola virus entry assay, green fluorescence channel; remark: listed apart in the source
# Wherever efficacy is given: 0% is about no effect.
compound,measurement,setting,value
CC(=O)O[C@@H]1CC2C3CCc4cc(OC(=O)c5ccccc5)ccc4C3CCC2(C)[C@H]1OC(C)=O (stereo partly drawn),efficacy,[1],11.6% (inactive)
same,outcome,[2],inactive
OC[C@@H](O)[C@@H](O[C@@H]1O[C@H](CO)[C@H](O)[C@H](O)[C@H]1O)[C@H](O)[C@@H](O)CO,efficacy,[1],-17.2% (inactive)
same,outcome,[2],inactive
O=C(N/N=C/c1ccccc1O)c1ccncc1,efficacy,[1],66.8% (inactive)
same,outcome,[2],inactive
O=C(NCC(O)CO)c1c(I)c(C(=O)NCC(O)CO)c(I)c(N(CCO)C(=O)CO)c1I (stereo not drawn),efficacy,[1],35.5% (inactive)
same,outcome,[2],inactive
O=C(OCCN1CCOCC1)c1cccnc1Nc1cccc(C(F)(F)F)c1,efficacy,[1],-15.5% (inactive)
same,outcome,[2],inactive
O=C1[C@@H]2[C@H]3CC[C@H](C3)[C@@H]2C(=O)N1CCCCN1CCN(c2ncccn2)CC1,efficacy,[1],-13.3% (inactive)
same,outcome,[2],inactive
C[C@H]1C[C@H](O)c2ccsc2S1(=O)=O,efficacy,[1],20.1% (inactive)
same,outcome,[2],inactive
CC(=O)O[C@]1(C(C)=O)CC[C@H]2[C@@H]3C[C@H](C)C4=CC(=O)CC[C@]4(C)[C@H]3CC[C@@]21C,efficacy,[1],38.2% (inactive)
same,outcome,[2],inactive
O=C(Nc1ccc(Br)cc1)c1cc(Br)cc(Br)c1O,efficacy,[1],-20.2% (inactive)
same,outcome,[2],inactive
NC(=S)N/N=C/c1cccnc1,efficacy,[1],12.5% (inactive)
same,outcome,[2],inactive
Cc1cccc(C)c1NC(=O)CN1CCCCCC1,efficacy,[1],-23% (inactive)
same,outcome,[2],inactive
COc1cccc(OC)c1C(=O)N[C@@H]1C(=O)N2[C@@H]1SC(C)(C)[C@@H]2C(=O)O,efficacy,[1],19.6% (inactive)
same,outcome,[2],inactive
Oc1ccc(OCc2ccccc2)cc1,efficacy,[1],14.9% (inactive)
same,outcome,[2],inactive
O=C(O)Cc1ccc(OCCNC[C@H](O)c2ccccc2)cc1,efficacy,[1],-33.3% (inactive)
same,outcome,[2],inactive
CO/N=C(/C(=O)N[C@@H]1C(=O)N2C(C(=O)[O-])=C(C[n+]3ccn4ncccc43)CS[C@H]12)c1nsc(N)n1,efficacy,[1],12.5% (inactive)
same,outcome,[2],inactive
Cn1c(=O)c2c(ncn2CCO)n(C)c1=O,efficacy,[1],-37.9% (inactive)
same,outcome,[2],inactive
CCc1cc(S(=O)(=O)O)c2cc(C(C)C)cccc1-2,efficacy,[1],18.8% (inactive)
same,outcome,[2],inactive
CCCCOC(=O)c1ccc(O)cc1,efficacy,[1],-26.2% (inactive)
same,outcome,[2],inactive
CC(C)Cn1cnc2c(N)nc3ccccc3c21,efficacy,[1],-30.7% (inactive)
same,outcome,[2],inactive
CCCCCCCC/C=C/C(=O)O,efficacy,[1],20.4% (inactive)
same,outcome,[2],inactive
CCCCCCCCCCCC(=O)[O][Sn]([CH2]CCC)([CH2]CCC)[O]C(=O)CCCCCCCCCCC,efficacy,[1],-17.6% (inactive)
same,outcome,[2],inactive
O=c1cc[nH]c(=O)[nH]1,efficacy,[1],11.9% (inactive)
same,outcome,[2],inactive
COc1cccc([C@@]2(O)CCCC[C@@H]2CN(C)C)c1,efficacy,[1],-12.5% (inactive)
same,outcome,[2],inactive
O=C(c1ccco1)N1CCNCC1,efficacy,[1],12.6% (inactive)
same,outcome,[2],inactive
NCCCNCCSP(=O)(O)O,efficacy,[1],18% (inactive)
same,outcome,[2],inactive
O=C(O)Cn1c(=O)n(Cc2ccc(Br)cc2F)c(=O)c2ccc(Cl)cc21,efficacy,[1],-18.1% (inactive)
same,outcome,[2],inactive
Clc1cccc(C(c2ccc3nc[nH]c3c2)n2ccnc2)c1 (stereo not drawn),efficacy,[1],-19.4% (inactive)
same,outcome,[2],inactive
NNC(=O)c1ccncc1,efficacy,[1],13.1% (inactive)
same,outcome,[2],inactive
COc1cc(CCN)cc(OC)c1OC,efficacy,[1],10.5% (inactive)
same,outcome,[2],inactive
COC(=O)c1cccnc1,efficacy,[1],12.2% (inactive)
same,outcome,[2],inactive
C[N+]1(C)[C@@H]2CC(OC(=O)[C@H](CO)c3ccccc3)C[C@H]1[C@@H]1O[C@@H]12 (stereo partly drawn),efficacy,[1],12.9% (inactive)
same,outcome,[2],inactive
C[C@]12CCC(=O)C=C1CC[C@@H]1[C@@H]2CC[C@@]2(C)[C@H]1CC[C@]2(C)O,efficacy,[1],-23% (inactive)
same,outcome,[2],inactive
COc1cc(NS(=O)(=O)c2ccc(N)cc2)nc(C)n1,efficacy,[1],-19.1% (inactive)
same,outcome,[2],inactive
O=C1CC(c2ccc(Cl)cc2)CC(=O)N1,efficacy,[1],-27.6% (inactive)
same,outcome,[2],inactive
CCOC(=O)/C=C(C)/C=C/C=C(C)/C=C/c1c(C)cc(OC)c(C)c1C,efficacy,[1],27.5% (inactive)
same,outcome,[2],inactive
NS(=O)(=O)c1cc(C(=O)NN2C[C@H]3[C@H]4CCC(C4)[C@H]3C2)ccc1Cl,efficacy,[1],-15.5% (inactive)
same,outcome,[2],inactive
CC(=O)CC/C=C(\C)CC/C=C(\C)CC/C=C(\C)CCC=C(C)C,efficacy,[1],-14.5% (inactive)
same,outcome,[2],inactive
Nc1c[n+](N2CCOCC2)no1,efficacy,[1],-8.8% (inactive)
same,outcome,[2],inactive
Cc1ccc(S(=O)(=O)NC(=O)NC2CCCCCCC2)cc1,efficacy,[1],-10.6% (inactive)
same,outcome,[2],inactive
COc1ccc(C(=O)N2CCN(CC(=O)N3CCOCC3)CC2)cc1,efficacy,[1],-11.2% (inactive)
same,outcome,[2],inactive
COc1ccc2nc(SCc3ncc(C)c(OC)c3C)[nH]c2c1,efficacy,[1],-11.5% (inactive)
same,outcome,[2],inactive
O=C(O)CCCCC1CCSS1 (stereo not drawn),efficacy,[1],-16.3% (inactive)
same,outcome,[2],inactive
Nc1ccc(S(N)(=O)=O)cc1,efficacy,[1],-20.5% (inactive)
same,outcome,[2],inactive
CCCCCCCCCC(=O)O[C@H]1CC[C@H]2[C@@H]3CCC4=CC(=O)CC[C@@H]4[C@H]3CC[C@]12C,efficacy,[1],27.8% (inactive)
same,outcome,[2],inactive
CC(O)C(=O)O (stereo not drawn),efficacy,[1],12.5% (inactive)
same,outcome,[2],inactive
Cc1cc(O)c2c(O)c3c(O)cccc3cc2c1,efficacy,[1],34.7% (inactive)
same,outcome,[2],inactive
C=CCC1(C(C)CC)C(=O)NC(=O)NC1=O (stereo not drawn),efficacy,[1],14.7% (inactive)
same,outcome,[2],inactive
COC(=O)c1cc(Cl)c(NC(C)=O)cc1OC,efficacy,[1],-16.3% (inactive)
same,outcome,[2],inactive
CC(CCc1ccc2c(c1)OCO2)NN (stereo not drawn),efficacy,[1],17.5% (inactive)
same,outcome,[2],inactive
COc1cc(OC)nc(O[C@H](C(=O)O)C(OC)(c2ccccc2)c2ccccc2)n1,efficacy,[1],36.2% (inactive)
same,outcome,[2],inactive
CC(=O)N[C@@H](CCC(=O)O)C(=O)O,efficacy,[1],-13.7% (inactive)
same,outcome,[2],inactive
CC(C)(C(=O)c1cccnc1)c1cccnc1,efficacy,[1],15.8% (inactive)
same,outcome,[2],inactive
CC(C)(Oc1ccc(C2CC2(Cl)Cl)cc1)C(=O)O (stereo not drawn),efficacy,[1],16.1% (inactive)
same,outcome,[2],inactive
CC(=O)OC[C@H]1O[C@@H](OC(C)=O)[C@H](OC(C)=O)[C@@H]1OC(C)=O,efficacy,[1],18.7% (inactive)
same,outcome,[2],inactive
O=C(Oc1ccccc1C(=O)O)c1ccccc1O,efficacy,[1],10% (inactive)
same,outcome,[2],inactive
CCOC(=O)C1=C(C)NC(C)=C(C(=O)OC)C1c1cccc([N+](=O)[O-])c1 (stereo not drawn),efficacy,[1],20.7% (inactive)
same,outcome,[2],inactive
COc1ccc(C2C(=O)c3ccccc3C2=O)cc1,efficacy,[1],-26.8% (inactive)
same,outcome,[2],inactive
COc1ccnc(CS(=O)c2nc3ccc(OC(F)F)cc3[nH]2)c1OC (stereo not drawn),efficacy,[1],-31.1% (inactive)
same,outcome,[2],inactive
O=C(O)[C@@H](O)[C@H](O)[C@H](O)[C@@H](O)C(=O)O,efficacy,[1],-24.9% (inactive)
same,outcome,[2],inactive
CCO/C([O-])=N/c1c[n+](N2CCOCC2)no1,efficacy,[1],-25.2% (inactive)
same,outcome,[2],inactive
Cc1cccc(C(=O)O)c1O,efficacy,[1],15.1% (inactive)
same,outcome,[2],inactive
C[C@]12Cc3cn[nH]c3C[C@@H]1CC[C@@H]1[C@@H]2CC[C@@]2(C)[C@H]1CC[C@]2(C)O,efficacy,[1],8.25% (inactive)
same,outcome,[2],inactive
N=C(N)N,efficacy,[1],19.5% (inactive)
same,outcome,[2],inactive
CCCCCCCCCCOc1cc2c(=O)c(C(=O)OCC)c[nH]c2cc1OCC,efficacy,[1],11% (inactive)
same,outcome,[2],inactive
NS(=O)(=O)c1ccc(NC(=O)CCC(=O)O)cc1,efficacy,[1],9.25% (inactive)
same,outcome,[2],inactive
Cc1cc(OI)c(C(C)C)cc1-c1cc(C(C)C)c(OI)cc1C,efficacy,[1],13.6% (inactive)
same,outcome,[2],inactive
Clc1ccccc1N1CCNCC1,efficacy,[1],-17.1% (inactive)
same,outcome,[2],inactive
Oc1ccc(Cl)c2cccnc12,efficacy,[1],-23.9% (inactive)
same,outcome,[2],inactive
CC(C)C(=O)Nc1cccc(C(F)(F)F)c1,efficacy,[1],16.7% (inactive)
same,outcome,[2],inactive
CC(C)NCC(O)c1cc(O)cc(O)c1 (stereo not drawn),efficacy,[1],56.8% (inactive)
same,outcome,[2],inactive
CC(=O)NO,efficacy,[1],-14.2% (inactive)
same,outcome,[2],inactive
CCN1CCC[C@H]1CNC(=O)c1cc(S(N)(=O)=O)ccc1OC,efficacy,[1],-21.3% (inactive)
same,outcome,[2],inactive
CNCc1ccccc1,efficacy,[1],-19.2% (inactive)
same,outcome,[2],inactive
CN1Cc2cc(C(=O)N3CCC(C4CCNCC4)CC3)ccc2NC(CC(=O)O)C1=O (stereo not drawn),efficacy,[1],57.9% (inactive)
same,outcome,[2],inactive
CN1[C@@H]2CC(OC(=O)[C@H](CO)c3ccccc3)C[C@H]1[C@@H]1O[C@@H]12 (stereo partly drawn),efficacy,[1],-18.3% (inactive)
same,outcome,[2],inactive
CC(C(=O)O)c1ccc(/C=C2\CCCCC2=O)cc1 (stereo not drawn),efficacy,[1],13.8% (inactive)
same,outcome,[2],inactive
CC(=O)OCC(=O)[C@@]1(OC(C)=O)[C@@H](C)C[C@H]2[C@@H]3C[C@H](F)C4=CC(=O)C=C[C@]4(C)[C@@]3(F)[C@@H](O)C[C@@]21C,efficacy,[1],58.7% (inactive)
same,outcome,[2],inactive
CCOP(=S)(OCC)Oc1ccc2c(C)c(Cl)c(=O)oc2c1,efficacy,[1],16.9% (inactive)
same,outcome,[2],inactive
Cc1cc(O)c2ccccc2c1O,efficacy,[1],13.4% (inactive)
same,outcome,[2],inactive
CN(C)CCN1CCN(c2cccc(Cl)c2)C1=O,efficacy,[1],-56.2% (inactive)
same,outcome,[2],inactive
C[C@]12CC[C@H]3[C@@H](CC[C@@]45O[C@H]4C(O)=C(C#N)C[C@]35C)[C@H]1CC[C@H]2O,"parasite growth, % of DMSO control",[3],70.4%
same,"parasite growth remaining, % of DMSO control (lower = more inhibition)",[4],70.8%
same,"parasite growth, % of control (lower = inhibition)",[5],55.7%
same,"growth, % of control",[6],90.1%
same,efficacy,[1],26.8% (inactive)
CC(C)OC(=O)OCOP(=O)(CO[C@H](C)Cn1cnc2c(N)ncnc21)OCOC(=O)OC(C)C,"parasite growth, % of DMSO control",[3],292%
same,"parasite growth remaining, % of DMSO control (lower = more inhibition)",[4],79.8%
same,"parasite growth, % of control (lower = inhibition)",[5],74.1%
same,"growth, % of control",[6],345%
same,efficacy,[1],-18.7% (inactive)
CC[N+](CC)(CC)CCOc1cccc(OCC[N+](CC)(CC)CC)c1OCC[N+](CC)(CC)CC,"parasite growth, % of DMSO control",[3],86%
same,"parasite growth, % of control (lower = inhibition)",[5],133%
same,"growth, % of control",[6],111%
same,efficacy,[1],15.9% (inactive)
same,outcome,[2],inactive
CCCCCN(C)CCC(O)(P(=O)(O)O)P(=O)(O)O,outcome,[7],inactive
same,outcome,[8],inactive
O=C1c2ccccc2CCc2ccccc21,efficacy,[1],12.1% (inactive)
same,outcome,[2],inactive
FC(F)(F)c1ccccc1-n1ccnc1,efficacy,[1],12.1% (inactive)
same,outcome,[2],inactive
COP(=S)(OC)Oc1cc(Cl)c(Cl)cc1Cl,efficacy,[1],-14% (inactive)
same,outcome,[2],inactive
